Compound activity deposited in PubChem BioAssay by National Center for Advancing Translational Sciences (NCATS).
D3 antag: qHTS of D3 Dopamine Receptor Antagonist: qHTS; D3R cells, DiscoveRx beta-arrestin luminescence, antagonist mode; active compounds read low; 360,000 compounds, 2.5% hits; max response, negative = inhibition, %; AID 652054, 2013; D(3) dopamine receptor (Homo sapiens), P35462; in the data active = max response below about -50%; inconclusive = no clear call, values can overlap the other calls; also: % is scaled to controls: 0 for no effect and ±100 for the full control effect
Target sequence (P35462 whole entry, looked up): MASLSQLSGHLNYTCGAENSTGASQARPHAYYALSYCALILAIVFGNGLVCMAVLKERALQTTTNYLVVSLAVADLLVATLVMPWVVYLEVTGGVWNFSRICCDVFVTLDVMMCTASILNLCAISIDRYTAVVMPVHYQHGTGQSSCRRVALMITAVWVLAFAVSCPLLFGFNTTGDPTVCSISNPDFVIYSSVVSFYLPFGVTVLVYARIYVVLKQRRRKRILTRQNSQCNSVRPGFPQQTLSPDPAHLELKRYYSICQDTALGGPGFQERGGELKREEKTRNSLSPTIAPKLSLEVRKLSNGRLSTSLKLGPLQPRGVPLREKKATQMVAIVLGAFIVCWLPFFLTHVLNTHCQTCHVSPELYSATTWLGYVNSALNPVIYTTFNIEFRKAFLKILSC
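Cells expressing the human receptor were seeded at 1500 cells/well, incubated overnight at 37 degrees C in 5% CO2, then exposed to library compounds with dopamine controls for 90 minutes at 37 degrees C before luminescent detection.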
KB-3-1 tox: qHTS assay for MDR1-selective chemotherapeutics: Primary screen using the parental adenocarcinoma cell KB-3-1. Potency, µM (doses to about 46.1 µM), most hits filed as cytotoxic. KB-3-1 viability, CellTiter-Glo ATP luminescence, 72 h. 400,000 compounds, 1.4% hits; also: potency is read from the fitted curve at half-maximal effect; % is scaled to controls: 0 for no effect and ±100 for the full control effect; nearly all actives have a fitted effect of over 60% in size
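Screening of KB-3-1 cells (DMEM, 10% FBS, phenol-red free) ran from lowest to highest compound concentration; after 72 h at 37 °C viability was read luminescently and curves fitted.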
DRD3 agonist: qHTS of D3 Dopamine Receptor Agonist: qHTS. 410,000 compounds, 0.58% hits. D3R DiscoveRx beta-arrestin cells, luminescence, 90 min. max activation, %. D(3) dopamine receptor (Homo sapiens), P35462; in the data active = max activation above about 30%; also: 0% is about no effect
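Cells at 1500/well, incubated overnight, then treated with pinned compounds (dopamine as control) for 90 min at 37 degrees C. DiscoveRx reagent added for 30 - 60 minutes at room temperature; luminescence read.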
KB-V1 cytotox: qHTS assay for MDR1-selective chemotherapeutics: Primary screen using the drug-selected MDR subline cells KB-V1 | 400,000 compounds, 3.4% hits | Potency, µM (highest dose often 46.1 µM), actives largely listed as cytotoxic | AID 1347076, 2019 | KB-V1 MDR cells viability, CellTiter-Glo, 72 h; also: potency is read from the fitted curve at half-maximal effect; % is scaled to controls: 0 for no effect and ±100 for the full control effect; nearly all actives have a fitted effect of over 60% in size
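Following 72 h at 37 degrees C with compound, KB-V1 cell viability was read by CellTiter-Glo luminescence, medium being phenol-red-free DMEM plus 10% FBS; concentration-response parameters came from normalized, curve-fitted qHTS data.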
MCF10A rerep: A quantitative high throughput screen for small molecules that induce DNA re-replication in MCF 10a normal breast cells. 350,000 compounds, 2.9% hits. Potency, µM (top dose mostly 46.1 µM), inactives show at the highest dose activity, positive = re-replication, hits mostly activators. MCF 10A DNA re-replication, Hoechst nuclear intensity, 48 h; also: potency is read from the fitted curve at half-maximal effect; % of control where 0% means no effect; nearly all actives have a fitted effect of over 50% in size
SW480 rerep: A quantitative high throughput screen for small molecules that induce DNA re-replication in SW480 colon adenocarcinoma cells | SW480 DNA re-replication, Hoechst DNA content imaging, 48 h | Potency, µM (titrated, usually from 46.1 µM), for the others: at the top dose re-replication activation, actives largely listed as activators | 340,000 compounds, 1.8% hits | AID 624297, 2012; also: potency is read from the fitted curve at half-maximal effect; % of control where 0% means no effect; nearly all actives have a fitted effect of over 55% in size
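DNA re-replication was detected as more nuclei of elevated Hoechst intensity after 48 hr exposure to compound (23 nL pinned per well of 250 cells).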
An asterisk follows results filed as active; i = inactive; ? = inconclusive; . = no result given; [ ] = another dose, or the depositor's remark. Hits are enriched below; roughly 8.9% of the tested compounds scored in any of these assays. Unless noted, calls follow the shape of the dose curve; as a rule, active = well fitted curve in the direction sought with a large enough effect; inconclusive = small, poorly fitted or top-dose-only effect, or another doubt; inactive = no such curve, though single readings can be large; an effect the other way counts as inactive or inconclusive.

SMILES	D3 antag	KB-3-1 tox	DRD3 agonist	KB-V1 cytotox	MCF10A rerep	SW480 rerep
O=C[C@H](O)[C@@H](O)[C@H](O)[C@H](O)CO	.	.	10	.	.	.
Cc1ccc(F)cc1NC(=O)c1ccc(Cn2nc(N3CCN(c4ccccc4)CC3)ccc2=O)o1	.	.	1	.	.	.
Cc1cccn2c(=O)c3cc(C(N)=S)c(=N)n(CCCOC(C)C)c3nc12	-9	?	3	i	?	0%
CCc1cccc(C)c1NC(=O)CN(C)Cc1ccccc1F	0	?	3	21µM*	17%	0%
CC(=O)c1cccc(NC(=O)/C=C/c2ccc([N+](=O)[O-])s2)c1	-69*	?	-17	21µM*	3.7µM*	2.9µM*
Cc1ccc(N2CC(C(=O)Nc3nccs3)CC2=O)cc1Cl (stereo not drawn)	-11	?	-16	7.3µM*	8%	18%
CCOc1nc(NCCc2ccc(OC)c(OC)c2)nc(NC(C)(C)CO)n1	-62*	i	2	i	12%	-3%
CCCn1c2ccccc2c2cnn(CC(=O)Nc3cc(OC)c(OC)c(OC)c3)c(=O)c21	.	.	-16	.	.	.
CCc1nc2c(OCc3ccccc3C(=O)OC)cccn2c1N(C)C(=O)Nc1ccccc1OC	-10	i	-4	i	.	.
O=C(NCCc1ccccc1)c1ccc(Cn2c(SCc3ccccc3F)nc3cccnc32)cc1	.	.	-6	.	.	.
CCOC(=O)c1c[nH]c2ccc([N+](=O)[O-])cc12	1	i	-7	i	6%	3%
Cc1cc(NC(=O)c2c(C)noc2C)no1	-2	i	-11	i	16µM*	?
COc1ccc(NC(=O)c2sc(=O)n(Cc3ccccc3C#N)c2C)cc1OC	10	?	17	5.8µM*	.	.
CCCn1cc(S(=O)(=O)c2ccc(C)c(C)c2)c(=O)c2cc(F)c(N3CCC(C)CC3)cc21	.	i	6	i	.	.
CC(O)CNCCOc1ccccc1-c1ccccc1 (stereo not drawn)	-80*	i	-37	?	0%	-8%
Cc1cc(C(=O)Nc2ccc(Nc3ccccc3)cc2)ccc1[N+](=O)[O-]	10	?	0	?	?	18%
CCc1cccc(CC)c1NC(=O)COC(=O)CC1c2ccccc2CCN1S(=O)(=O)c1ccc(F)cc1 (stereo not drawn)	2	i	-5	18µM*	13%	14%
NC(=O)CSc1nc2cc3c(cc2c(=O)n1CCCCCC(=O)NCc1ccc2c(c1)OCO2)OCO3	.	.	10	.	.	.
CSc1nc2cc(S(=O)(=O)N3CCOCC3)ccc2s1	-3	?	-31	i	-4%	-9%
COc1ccc(C2=NOC(C(=O)NCc3ccc(F)cc3)C2)cc1 (stereo not drawn)	-19	7.3µM*	-6	15µM*	?	4%
CCN(CC)C(=O)C1=C(C)N(Cc2ccc(OC)cc2)C(=O)C(CC(=O)NC2CCCCC2)C1 (stereo not drawn)	6	i	4	?	.	.
O=C(NCCc1ccc(Cl)cc1)c1ncn[nH]1	7	i	-1	i	3%	-7%
Cc1cccc(N=CC=C2OC(C)(C)C(C)(C)O2)c1	14	i	5	i	?	21µM*
OCCCNCc1ccc(N(c2ccccc2)c2ccccc2)cc1	-66*	?	-21	?	38%	?
COc1ccccc1NC(=O)C1=C(C)Nc2nc(SCc3ccccc3Cl)nn2C1c1cccnc1 (stereo not drawn)	.	i	-10	i	.	.
SMILES	D3 antag	KB-3-1 tox	DRD3 agonist	KB-V1 cytotox	MCF10A rerep	SW480 rerep
Cc1cc(OCCOCCNC(C)C)cc(C)c1Cl	-58*	?	-12	?	0%	0%
Cc1ccc(NC(=O)CN2C(=O)NC3(CCC(C)CC3)C2=O)c(Cl)c1 (stereo not drawn)	16	i	-1	18µM*	19%	-3%
NNC(=O)c1ccc(Cn2cccn2)o1	-13	i	-12	i	?	2.3µM*
CCOC(=O)c1ccc(NC(=O)CCc2c(C)nc3nc[nH]n3c2=O)cc1	.	i	7	i	.	.
COc1ccccc1CNC(=O)c1ccc2c(c1)nc(C)n2-c1ccccc1OC	.	i	-13	i	.	.
COc1ccc(CCNC(=O)CCn2c(=O)c3ccccc3n(Cc3c(C)cc(C)cc3C)c2=O)cc1OC	.	i	4	?	.	.
COc1ccc2oc3cc(C)[n+]([O-])c(-c4ccc(C)cc4)c3c2c1	-24	?	1	5.8µM*	16%	?
CC12CCC3c4ccc(O)cc4CCC3C1CCC2=O (stereo not drawn)	17	i	1	?	2%	-87%
CN(CC(=O)Nc1cc(Cl)ccc1-n1cncn1)Cc1ccccc1N1CCOCC1	-18	i	-4	?	.	.
Cc1cc(C)c2c(=O)c3c(oc2c1)C(=O)N(Cc1ccco1)C3c1ccccc1F (stereo not drawn)	.	i	-11	i	.	.
COc1cccc(NC(=O)CSc2nc3cc(OC)c(OC)cc3c3nc(-c4ccccc4)nn23)c1	.	i	-3	?	.	.
Cc1c(CN2CCN(CC(C)(C)C)C(CCO)C2)[nH]c2ccccc12 (stereo not drawn)	0	i	3	i	15%	1%
CSc1ccc(CN2CCCCCC2)cc1	?	i	-9	i	8%	0%
CCc1ccccc1NC(=O)CN(C)C(=O)Cn1ncc(Cl)c(Cl)c1=O	-19	?	-7	?	5.8µM*	6.5µM*
C=CCN1[C@@H](Cc2ccccc2)COCCS1(=O)=O	-50*	i	-25	i	?	1%
COc1cc(C(=O)N2CCc3c([nH]c4ccccc34)C2c2ccc(C)cc2)cc(OC)c1OC (stereo not drawn)	.	.	-11	.	.	.
Cc1nn(CC(=O)Nc2cc(F)ccc2F)c(=O)c2cccn12	.	i	-12	i	.	.
O=C(Nc1ccn(Cc2ccccc2F)n1)c1ccc(COc2ccccc2Cl)cc1	-10	?	9	2.6µM*	?	5%
